Source: PubChem (The Scripps Research Institute Molecular Screening Center)
Only some compounds are listed: those with a hit (about 5.7% of all), similar ones and a draw of the others.
hgDAF-12 ag: H. glycines DAF-12 receptor agonists, primary screen, cell-based, luminescence, HEK293, GAL4 fusion, UAS-luciferase; Nuclear hormone receptor DAF-12 (Heterodera glycines), GAL4 fusion; HEK293 GAL4-hgDAF12 UAS-luciferase reporter, agonist luminescence; normalized to butyrate control; activation, % at 6.8 µM; 370,000 tested, 1.8% active;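 active = activation above a cutoff set at the mean of all screened compounds plus 3 SD, cut at about 10% in these data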
DAX1 inh-1: DAX1 (NR0B1) inhibitors on StAR promoter, primary screen, cell-based, luminescence, SF-1 (NR5A1), full-length DAX-1 | AID 652010, 2013 | HEK293T StAR-luciferase reporter, SF-1/DAX-1 repression relief | 370,000 tested, 1.1% active | inhibition, % at 6.8 µM;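 active = inhibition above the mean over all tested compounds plus 3 SD, cut at about 3.6% in these data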;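 also: higher inhibition means more luminescence from relief of DAX-1 repression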
ssDAF12 agonist: S. stercoralis DAF-12 nuclear receptor activators, primary screen, cell-based, luminescence, HEK293, GRIP1 co-expression, lit1-tk-luc. Nuclear hormone receptor DAF-12 (Strongyloides stercoralis). AID 652126, 2013. HEK293 ssDAF-12/GRIP1 lit1-tk-luc reporter; % of 3 µM dafachronic acid response. 370,000 tested, 1% active. activation, % at 6.8 µM;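 active = activation above the mean over all tested compounds plus 3 SD, cut at about 0.9% in these data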
hcDAF12 agonist: H. contortus DAF-12 nuclear receptor activators, primary screen, cell-based, luminescence, HEK293, lit1-tk-luc reporter; 370,000 tested, 1.4% active; activation, % at 6.8 µM; HEK293 hcDAF-12 lit1-tk-luc reporter; 0% DMSO, 100% Δ7-dafachronic acid;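 active = activation above the mean of all tested compounds plus 3 SD, cut at about 5.5% in these data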
AHR act: AHR activators, primary screen, cell-based, luminescence, luciferase reporter, human; 320,000 tested, 2.5% active; AID 2796, 2010; activation, % at 5 µM; AHR-responsive luciferase reporter cells; Aryl hydrocarbon receptor (Homo sapiens), P35869; in the data active = activation above about 47%
DAX1 inh-2: DAX1 (NR0B1) inhibitors, primary screen, cell-based, HEK293, Gal4-DAX1, luciferase luminescence; inhibition, % at 6.75 µM; 340,000 tested, 0.99% active; AID 504766, 2011; Nuclear receptor subfamily 0 group B member 1 (Homo sapiens), P51843; HEK293 Gal4-DAX1 luciferase reporter;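 active = inhibition above the mean over all tested compounds plus 3 SD, cut at about 4.2% in these data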;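 also: inhibition shows as a rise in luminescence from relieved DAX1 repression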
Target sequence (P51843 207-470 limits assumed): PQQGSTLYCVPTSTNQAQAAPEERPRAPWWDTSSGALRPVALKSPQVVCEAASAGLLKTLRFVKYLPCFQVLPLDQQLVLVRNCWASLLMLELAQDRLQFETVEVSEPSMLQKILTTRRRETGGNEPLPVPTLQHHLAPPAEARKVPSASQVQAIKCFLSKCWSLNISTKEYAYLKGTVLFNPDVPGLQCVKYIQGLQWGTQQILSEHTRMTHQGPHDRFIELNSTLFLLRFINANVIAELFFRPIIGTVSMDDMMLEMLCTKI
Of the large screens only hits and unclear results are named; the others gave an inactive call.

CC(=O)c1ccc(NC(=O)c2cc(Cl)sc2Cl)cc1	hgDAF-12 ag 12.4, ssDAF12 agonist 1.4
C/C(=N/NC(=O)C1CCCCC1)c1ccc([N+](=O)[O-])cc1	none
C(=N\c1nccs1)/c1c[nH]c2ccccc12	none
COc1ccc(-c2oc3ccccc3c2C#Cc2cncn2C)cc1	AHR act 48.6
O=C(Nc1ccnn1C1CCN(CC2CC=CCC2)CC1)c1ccccc1 (configuration not stated)	none (no result: AHR act)
O=C(NNC(=O)C1CC2CCC1C2)c1sc2ccccc2c1Cl (configuration not stated)	hgDAF-12 ag 13
O=C(O)c1cc(=O)c2ccccc2o1	none
N=c1n(CCN2CCCCC2)c2ccccc2n1CC(O)c1ccco1 (configuration not stated)	DAX1 inh-2 5.1
O=C(N/N=C1\CCCc2oc(C(=O)O)cc21)c1ccccc1	hgDAF-12 ag 10.8, ssDAF12 agonist 1.7
COc1cccc(CN(CC(=O)NCc2ccccc2)C(=O)c2csnn2)c1	none
O=C1/C(=C/c2c[nH]c3ccccc23)CCC/C1=C\c1c[nH]c2ccccc12	AHR act 65
CN(C)c1nc(-c2ccccn2)nnc1-c1ccccc1	AHR act 85
CC1CCCCC1N(C(=O)c1cc(C2CC2)on1)C1CCCCC1 (configuration not stated)	hgDAF-12 ag 12 (no result: AHR act, DAX1 inh-2)
Cc1cc(N)n(-c2ccc(Oc3ccccc3)c(S(=O)(=O)O)c2)n1	none (no result: AHR act)
COCCNC(=O)CN(C(=O)CCC(=O)Nc1ccccn1)c1ccc(OC)cc1	DAX1 inh-2 5.0
O=[N+]([O-])c1nccn1CC(O)CO (configuration not stated)	none (no result: AHR act, DAX1 inh-2)
Cc1ccc(/C=N/NC(=O)c2cccnc2)o1	AHR act 72
CCOC(=O)CSc1nc2cc(C)ccc2cc1C#N	hgDAF-12 ag 11
COc1ccc(CCNC(=O)COC(=O)c2cc3ccccc3oc2=O)cc1OC	ssDAF12 agonist 1.4
O=C(Nc1ccccc1)C1CCN(C(=O)c2ccc([N+](=O)[O-])cc2)CC1	none
Cc1cc(C)cc(NC(=O)c2cc(Cl)sc2Cl)c1	none
COCCCNC(=O)C[C@H]1C[C@@]2(C(=O)OC)C(=C[C@H](COCc3ccccc3)O[C@@H]2C)N(Cc2ccc3c(c2)OCO3)C1=O	none (no result: AHR act, DAX1 inh-2)
COc1ccc(C2/C(=C(\O)c3cccc(OC)c3)C(=O)C(=O)N2c2ccccn2)cc1 (configuration not stated)	DAX1 inh-2 6.8
COc1ccc(-c2cn3cccnc3n2)cc1NC(=O)C1CC1	none (no result: hgDAF-12 ag, DAX1 inh-1, ssDAF12 agonist, hcDAF12 agonist)
CC(c1ccc(F)cc1)n1cc(C(=O)NCCN(C)C)nn1 (configuration not stated)	DAX1 inh-2 5.5
Cc1nn(C)c(C)c1NC(=O)COc1ccc(Cl)cc1	none
COc1ccc(CN2CCCC2C(=O)Nc2ccc(OC)c(OC)c2)cc1OC (configuration not stated)	none
Cn1nc(N)c2ncc(-c3ccc(Cl)cc3)nc21	hgDAF-12 ag 11 (no result: AHR act)
CCOC(=O)C1C(c2cccc([N+](=O)[O-])c2)C2C(=O)NN=C2CC1(C)O (configuration not stated)	none
CC[C@]12c3[nH]c4ccc(Cl)cc4c3CCN1C(=O)[C@@H](CC(=O)NCc1ccc(OC)c(OC)c1)C[C@@H]2C(=O)N1CCN(C(=O)c2ccco2)CC1	none (no result: AHR act)
COc1ccc(C2=NCCn3c2c2ccc(C(F)(F)F)cc2[n+]3[O-])cc1	none
Cc1cc(C(=O)N/N=C/c2cccc([N+](=O)[O-])c2)c(C)o1	AHR act 72
Cn1c(/C=C/c2ccc(Br)cc2)c([N+](=O)[O-])c(=O)n(C)c1=O	none
O=C(CCCN1C(=O)/C(=C\c2ccccc2)SC1=S)Nc1cccc(C(=O)O)c1	none
O=C(COC(=O)c1ccc2ccccc2n1)NCc1ccccc1	DAX1 inh-2 4.9
Cc1ccc(NC(=O)Nc2ccc3c(c2)OCO3)nc1	hgDAF-12 ag 13
CCOc1ccc(S(=O)(=O)Nc2cccc(C(=O)NCC(c3ccccc3)N(C)C)c2)cc1 (configuration not stated)	DAX1 inh-1 3.6
O=C(Nc1cccc(-c2cn3ccccc3n2)c1)C1CC1	AHR act 65.3
O=C(Nc1cccc(-n2cnnn2)c1)c1ccc(C(F)(F)F)cc1	AHR act 68.8
CCOc1cc(/C=N/n2cnnc2)ccc1O	hcDAF12 agonist 6.5
COC(=O)C1=C(C)N(Cc2cccc(C(F)(F)F)c2)C(=NCc2cc(OC)c(OC)c(OC)c2)NC1c1cccc(C(F)(F)F)c1 (configuration not stated)	none (no result: AHR act, DAX1 inh-2)
COc1ccc(C(=O)Nc2ccc3ccccc3n2)cc1OC	DAX1 inh-2 4.8
COc1ccc(CCNC(=O)c2cnn3c(C(F)F)cc(C)nc23)cc1OC	none
Cc1cc(-c2ccccc2)nc(Cl)c1C#N	AHR act 76
CCc1cccc(CC)c1NC(=O)CN1CCc2cc(OC)c(OC)cc2C1	none (no result: hgDAF-12 ag, DAX1 inh-1, ssDAF12 agonist, hcDAF12 agonist)
CC(C)c1ccc(N2C(=O)CC(NNC(=O)c3cccnc3)C2=O)cc1 (configuration not stated)	DAX1 inh-2 5.6
O=C(Nc1nc2cc3c(cc2s1)OCO3)C1=COCCO1	none
O=C(c1cc(-c2ccc(O)cc2)on1)N1CCN(c2ccc(F)cc2)CC1	none
COc1cc2c(c(OC)c1OC)CC(c1ccccc1)=C(c1ccccc1)CC2NC(=O)C(F)(F)F (configuration not stated)	none (no result: AHR act, DAX1 inh-2)
Cc1ccccc1NC(=O)c1ccc(NC(=O)C2CCCO2)cc1 (configuration not stated)	none (no result: hgDAF-12 ag, DAX1 inh-1, ssDAF12 agonist, hcDAF12 agonist)
O=C1c2oc3ccccc3c(=O)c2C(c2ccc(O)cc2)N1c1nccs1 (configuration not stated)	DAX1 inh-2 6.1
C=CCOc1cccc(C2C(C(=O)c3ccco3)=C(O)C(=O)N2CCN(CC)CC)c1 (configuration not stated)	DAX1 inh-2 4.7
c1cncc(CSc2ccc(-c3cccs3)nn2)c1	hgDAF-12 ag 12
CCCC#C/C(CCC)=C1\c2ccccc2C(=O)N1c1ccccc1	none (no result: AHR act, DAX1 inh-2)
Cc1oc(-c2ccc(Cl)cc2)cc1C(=O)O	DAX1 inh-2 5.5
COc1ccc(OCC(=O)NC(=S)Nc2ccc3c4c(cccc24)CC3)cc1	none
O=C(c1nc2ncccn2n1)N1CCN(c2ccccc2)CC1	DAX1 inh-1 3.7
c1ccc2c(c1)oc1c(Nc3ccc(CN4CCOCC4)cc3)ncnc12	hgDAF-12 ag 11
Cc1ccc(S(=O)(=O)NCc2ccc3c(c2)cc(C)n3C)cc1	none
COc1ccc(C2c3[nH]c4ccccc4c3CCN2C(=O)c2cn3ccccc3n2)c(F)c1 (configuration not stated)	ssDAF12 agonist 1.5
CCOC(=O)c1[nH]c2c(c1-c1ccccc1)C(=O)CC(c1ccccc1)C2 (configuration not stated)	DAX1 inh-2 6.6
O=C(NNC1=Nc2ccccc2SC1)c1ccc(F)cc1	AHR act 74
Cc1ccc(S(=O)(=O)N2CCN(C(=O)COC(=O)COc3ccc(Cl)c(C)c3)CC2)c(C)c1	none (no result: AHR act)
CC(C)Oc1ccc(CC2CCC(=O)N(C)C2=O)cc1 (configuration not stated)	none
